This is an account of results in PubChem BioAssay AID540259 (Broad Institute, 2011).

SMILES strings stand for the structures. Entries with a potency or affinity are not part of this list. Calls of active or inactive are those of the source.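 How the source made its calls: active means cell killing, meaning signal decrease, with fitted half-maximal dose at or below ten times the top valid tested dose; inconclusive means poor fit, or flat curve with 30 to 70% signal loss; inactive means the rest.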

A short description of this experiment: ATP-based viability loss in HeLa cells – cell-based, CellTiter-Glo luminescence, cherry-pick samples, cytotoxicity control for MITF activator project, dose response (AID 540259).

For `CN1C(=O)NC(=O)C(C)(C2=CCCCC2)C1=O` (stereo not given), the compound was called inactive.

With `Cc1nn(CC(C)C)c(Cl)c1C(=O)NC1CCC(C)CC1` (stereo not given), the outcome was inactive.

Take `O=C1C(=O)N(c2ccccc2)P(=O)(N(CCCl)CCCl)N1c1ccccc1`: the outcome was inactive.

In the case of `COc1ccc(-c2cc(=NCCC(=O)O)c3cc(C)ccc3o2)cc1`, the compound was classed as inactive.

Consider `CC(Cc1ccccc1)/[N+]([O-])=C\c1ccc(C(F)(F)F)cc1` (stereo not given), for which the call was inactive.
